# Source: PubChem (several laboratories)
# GIRK2 activator: GIRK2 channel activators by thallium flux | P48051 | HEK293 GIRK2/NPY4 cells, thallium flux fluorescence | activation (% efficacy), % for hits at 75 µM | 34,000 tested, under 10 active | AID 1259324;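 active means primary screen hit, no activity in plain HEK293 cells, and in GIRK2-only cells above 5% efficacy rising with concentration; inactive means the rest, including fluorescent compounds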;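 further: efficacy is normalized control-subtracted fluorescence 15 s after thallium addition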
# Target sequence (P48051 whole entry, looked up): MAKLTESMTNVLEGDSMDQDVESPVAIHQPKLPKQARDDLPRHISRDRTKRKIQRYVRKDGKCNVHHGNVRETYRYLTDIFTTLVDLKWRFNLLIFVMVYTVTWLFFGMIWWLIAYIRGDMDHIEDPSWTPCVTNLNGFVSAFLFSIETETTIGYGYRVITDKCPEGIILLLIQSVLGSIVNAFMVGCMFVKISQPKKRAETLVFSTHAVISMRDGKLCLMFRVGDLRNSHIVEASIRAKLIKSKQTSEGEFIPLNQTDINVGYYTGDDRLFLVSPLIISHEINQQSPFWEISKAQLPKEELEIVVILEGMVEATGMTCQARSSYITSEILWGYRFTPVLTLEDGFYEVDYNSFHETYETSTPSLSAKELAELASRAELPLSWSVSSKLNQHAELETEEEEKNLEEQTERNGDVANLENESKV
# GluA2 TARP mod: GluA2-stargazin AMPA receptor complex modulation | O88602+P19491 | HEK293 GluA2+stargazin, membrane potential dye (FDSS), glutamate EC50; hits were called plate by plate, in both directions | 40,000 tested, 3.5% active | AID 1259245 | calls only at 30 µM;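 active means any of four per-well response measures lying three or more SD from its plate-wide compound average, in either direction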
# Calls only; - = inactive; . = no result given; + = active, no number. Shown is part of a subset that was picked to be rich in hits.
SMILES,GIRK2 activator,GluA2 TARP mod
COc1ccc(S(=O)(=O)N2CCOC(c3ccccc3)C2)cc1OC (stereo not drawn),-,.
O=C(NCCOc1ccc2nnc(-c3ccccc3)n2n1)Nc1ccccc1,-,-
COc1ccc(OC)c(-c2ccc(=O)n(CCNC(=O)Nc3cc(C)cc(C)c3)n2)c1,-,+
O=C(Cc1cc(-c2ccc3c(c2)OCO3)on1)NCCC1=CCCCC1,-,.
COc1cccc(OCCn2c(CN3CCCCC3)nc3ccccc32)c1,.,-
COc1ccc(S(=O)(=O)Nc2nc(C(=O)NC3CCCC3)cs2)cc1,-,-
COc1ccc2nc(-c3cccc(NC(=O)c4c(OC)cccc4OC)c3)cn2n1,-,-
CCC(=O)N(Cc1ccco1)c1nc2ccc(OC)cc2s1,.,-
O=C(NCC1COC2(CCCCC2)O1)c1nc2ccccc2s1 (stereo not drawn),-,.
CCCc1nc2c(c(=O)c3ccccc3n2C)c(=O)n1Cc1ccccc1,.,-
Cn1c(C2CC(=O)N(c3ccc(Cl)cc3)C2)nc2ccccc21 (stereo not drawn),-,-
O=C(NCC1(O)CCc2ccccc21)Nc1cccc(C(F)(F)F)c1 (stereo not drawn),-,+
O=C(CSc1nc(=O)n(CCCO)c2c1CCC2)N1CCc2ccccc21,-,+
CCOc1ccc(-n2nnnc2SC(C)C(=O)Nc2cc(C)on2)cc1 (stereo not drawn),.,+
Cc1ccc(C)c(Cn2c(C3CC(=O)N(c4ccccc4)C3)nc3ccccc32)c1 (stereo not drawn),.,+
C=CCn1c(=O)c2c(nc3n(-c4cccc(OC)c4)c(-c4ccccc4)cn23)n(C)c1=O,.,-
CC1=NN(c2ccccc2)C(=O)C1C(=O)c1sc(-c2ccccc2)nc1C (stereo not drawn),-,-
O=C(Nc1ccc(F)cc1)N1CCC(CNS(=O)(=O)Cc2ccccc2Cl)CC1,-,.
O=S(=O)(c1cccs1)N1CCC(Cn2c(C(F)(F)F)nc3ccccc32)CC1,-,+
CC12CC(NC(=S)N1c1ccccc1)c1cccc(Cl)c1O2 (stereo not drawn),.,-
O=C(c1ccccc1F)N1CCC(CNS(=O)(=O)Cc2ccccc2Cl)CC1,-,-
Cc1cc(N(C)C)nc(NCCNC(=O)c2cnccn2)n1,-,+
NC(=O)C1CCN(C(=O)Cc2cc(-c3cc4ccccc4o3)on2)CC1,-,+
CS(=O)(=O)N1CCCc2cc(NC(=O)c3cccs3)ccc21,-,-
COc1ccccc1Cc1noc(C2CN(S(=O)(=O)c3c(C)noc3C)C2)n1,-,.
SMILES,GIRK2 activator,GluA2 TARP mod
COc1ccc(S(=O)(=O)N2CCCc3cc(NS(=O)(=O)c4cccc(C)c4)ccc32)cc1,.,+
O=S(=O)(Nc1ccc2c(c1)N(S(=O)(=O)c1ccccc1)CCC2)c1ccc(F)cc1,.,-
COc1ccc(Cl)cc1NC(=O)NCC(O)Cc1ccccc1 (stereo not drawn),-,+
CCCN1C(=O)CC(N2CCOCC2)C1=O (stereo not drawn),.,-
COc1ccc(C(=O)Nc2cc3c4c(c2)CCC(=O)N4CCC3)cc1,-,-
COC(CNC(=O)C(=O)Nc1c2c(nn1-c1ccc(Cl)cc1)CS(=O)(=O)C2)OC,-,-
COc1ccc(C2(CNC(=O)C(=O)Nc3cccc(NC(C)=O)c3)CCCC2)cc1,-,.
CNC(=O)c1nsc(C(=O)NCc2ccc(OC)c(OC)c2)c1N,-,+
C#CCn1c(=NC(=O)C2CCCN(S(C)(=O)=O)C2)sc2c(OC)ccc(OC)c21 (stereo not drawn),-,-
CC1CCN(S(=O)(=O)c2cc(Br)ccc2Br)CC1,.,-
Cc1c(C)n2c3c(=O)n(C)c(=O)n(C)c3nc2n1CC(O)CO (stereo not drawn),-,+
O=C(c1ccccc1F)N1N=C(c2cccs2)CC1c1ccc2nccnc2c1 (stereo not drawn),-,-
O=C(Cn1cnc2ccccc2c1=O)NCCn1nc(-n2cccn2)ccc1=O,-,.
Cc1ccc(S(=O)(=O)c2c(C)nn(C(C)(C)C)c2OC(=O)c2ccccc2C)cc1,.,-
COc1cc(C(=O)Nc2ccc3c(c2)CCCN3C(=O)C2CC2)cc(OC)c1OC,.,-
CCN1CCc2nc(N)sc2C1,-,+
O=S(=O)(CCc1ccccc1)N1CCN(c2ccc3nncn3n2)CC1,-,-
CS(=O)(=O)N1CCC(C(=O)Nc2sccc2C(N)=O)CC1,-,.
Cc1nc(NCCNC(=O)Nc2cccc(C)c2C)cc(N2CCOCC2)n1,-,.
Cc1ccc(S(=O)(=O)N2CCN(CCn3cccn3)CC2)c(C)c1,-,+
COc1c(C)cc(S(=O)(=O)NCC2CCN(Cc3cccs3)CC2)cc1C,-,.
COc1ccc(S(=O)(=O)N2CCN=C2SCc2ccccc2C)cc1,.,-
COc1ccc(S(=O)(=O)NCC(c2ccsc2)N2CCN(C)CC2)cc1 (stereo not drawn),-,-
COc1ccc(OC)c(-c2ccc(=O)n(Cc3cccc4ccccc34)n2)c1,-,+
COc1ccccc1OCC(=O)Nc1ccc2c(c1)N(C(=O)C(C)(C)C)CC2,-,+
SMILES,GIRK2 activator,GluA2 TARP mod
O=C(Nc1ccc2c(c1)N(C(=O)C1CCCC1)CC2)c1ccc(F)cc1Cl,-,.
Cc1nc2ccccc2n1CC1CCN(S(=O)(=O)c2ccccc2F)CC1,-,-
CCCC(=O)Nc1ccc(S(=O)(=O)NCCn2nc(-c3ccc(OC)cc3)ccc2=O)cc1,.,-
Cc1cc(-c2nnc(NC(=O)c3ccc(Cl)s3)o2)nn1C,-,-
CCOc1ccc(-n2nnnc2SC(C)C(=O)Nc2cccc(OC)c2)cc1 (stereo not drawn),.,+
COc1cc([N+](=O)[O-])ccc1NC(=O)c1ccc(=O)n(Cc2ccccc2Cl)c1,-,-
COc1ccccc1C(=O)NCCNc1ccc(Nc2cccc(C)n2)nn1,-,.
Nc1ccc2c(c1)N(S(=O)(=O)c1ccccc1)CCC2,.,-
COC(=O)c1ccc(C2CC(=O)Nc3sc(C(=O)c4ccco4)c(N)c32)cc1 (stereo not drawn),-,-
C#CCn1c(SCCOc2cccc(OC)c2)nc2ccccc21,.,+
Nc1c(C(=O)N2CCCC2)sc2nc(-c3ccco3)c3c(c12)CCCC3,.,+
NC(=S)c1cc2ccc(O)cc2oc1=O,.,-
Cc1cccc(-n2nc3c(c2NC(=O)C(=O)NCc2ccc4c(c2)OCO4)CS(=O)(=O)C3)c1,-,-
Cc1c(O)ccc2cc(S(=O)(=O)c3ccc(F)cc3)c(=O)oc12,.,+
CSc1ccccc1CN1CCC(CNC(=O)c2cc(=O)c3ccccc3o2)CC1,-,-
COc1ccc(C(=O)C2C(=O)N(c3ccccc3)N=C2C)c(OC)c1 (stereo not drawn),-,+
CN(CC(O)COC12CC3CC(CC(C3)C1)C2)C1CCCCC1 (stereo not drawn),.,-
CCOC(=O)c1scc(-c2ccc(C)cc2)c1S(=O)(=O)N1CCN(c2ccccn2)CC1,-,+
COc1ccc(NC(=O)C(=O)c2cn(CC(=O)N3CCOCC3)c3ccccc23)cc1,.,-
O=C(Nc1nnc(-c2ccc(Br)s2)o1)c1cc(Cl)ccc1Cl,-,+
Cc1ccc(NC(=O)Cn2c(=O)n(C3CC3)c(=O)c3nscc32)c(C)c1,-,-
Cc1cc2c(cc1C)NC(CC(=O)NCC(C)C)C(=O)N2 (stereo not drawn),.,-
COc1ccc2sc(N(CCN3CCOCC3)C(=O)c3ccc([N+](=O)[O-])o3)nc2c1,.,-
COc1ccccc1-c1nnc(NC(=O)c2ccc(Cc3ccccc3)cc2)o1,.,-
